The record followed here is the supplement of paper PMC13380429.

SMILES strings stand for the structures.

The test system of this assay is Vero E6 infected with SARS-CoV-2. Kind of assay: morphology score (similarity to uninfected cells); higher = more like uninfected cells. Particulars: 24 h.
`Nc1cccc(CNC(=O)c2ccc(Oc3ccc(OCc4cccc(F)c4)cc3)nc2)c1` (10 µM) registered a morphology score of -0.419.
For the compound `O=c1cc(N2CCOCC2)oc2c(-c3ccccc3)cccc12` (0.833333 µM), the morphology score came out at 0.266.
`C[N+]12CCCCC1CCC(=C(c1cccs1)c1cccs1)C2` (stereo unspecified) [tiquizium] (10 µM) displayed a morphology score of 0.138.
Consider `C#C[C@]1(O)CC[C@H]2[C@@H]3CCc4cc(OC)ccc4[C@H]3CC[C@@]21C` [mestranol] (10 µM), for which the morphology score is -0.00302.
In turn, `CO/N=C(\C(=O)N[C@@H]1C(=O)N2C(C(=O)OCOC(=O)C(C)(C)C)=C(C)CS[C@H]12)c1csc(N)n1` [cefetamet-pivoxil] (10 µM) returned a morphology score of 0.225.
Next, `Cc1csc2c(N[C@@H](C)CN3CCN(S(=O)(=O)c4ccc(Cl)c(Cl)c4)CC3)ncnc12` [LPA2-antagonist-1] (10 µM): 0.142; `C#C[C@]1(O)CC[C@H]2[C@@H]3CCC4=Cc5oncc5C[C@]4(C)[C@H]3CC[C@@]21C` [danazol] (10 µM): 0.377.
The compound `Cc1c(N)nc([C@H](CC(N)=O)NC[C@H](N)C(N)=O)nc1C(=O)N[C@H](C(=O)N[C@H](C)[C@@H](O)[C@H](C)C(=O)N[C@H](C(=O)NCCc1nc(-c2nc(C(=O)NCCCNCCCCN)cs2)cs1)[C@@H](C)O)[C@@H](O[C@@H]1O[C@@H](CO)[C@@H](O)[C@H](O)[C@@H]1O[C@@H]1O[C@H](CO)[C@@H](O)[C@H](OC(N)=O)[C@@H]1O)c1cnc[nH]1` [bleomycetin] (0.833333 µM) yielded a morphology score of 0.128.
`CCCCCCOc1ccccc1C(N)=O` [exalamide] (10 µM) had a morphology score of 0.105.
For `CC(C)OC(=O)[C@H](C)N[P@](=O)(CO[C@H](C)Cn1cnc2c(N)ncnc21)Oc1ccccc1` [tenofovir-alafenamide] (10 µM), the morphology score was -0.0883.
`O=C(O)Cn1c(C(=O)Nc2nc(-c3ccccc3Cl)cs2)cc2ccccc21` (10 µM) came in with a morphology score of 0.162.
Next, `O=c1c(O)c(-c2cc(O)c(O)c(O)c2)oc2cc(O)cc(O)c12` [myricetin] (10 µM): 0.195; `NC(=O)OCC(COC(N)=O)c1ccccc1` [felbamate] (10 µM): -0.0125.
Next, `Cc1cc(C(C#N)c2ccc(Cl)cc2)c(Cl)cc1NC(=O)c1cc(I)cc(I)c1O` (stereo unspecified) [closantel] (10 µM): 0.257; `O=c1cc[nH]c(=O)[nH]1` [uracil] (10 µM): -0.002.
Next, `COc1ccccc1NC(=O)OCC1CCN(C(=O)OC(C)(C)C)CC1` (10 µM): 0.0728; `COc1cccc(OC)c1-c1cc(C(=O)N[C@@H](CC(C)C)C(=O)O)nn1-c1ccnc2cc(Cl)ccc12` (10 µM): -0.0246; `O=C(O)c1cc2occc2[nH]1` (10 µM): -0.103.
In turn, `CCCCCCCCCCCCCCCC(=O)OC(CC(=O)[O-])C[N+](C)(C)C` (stereo unspecified) [palmitoylcarnitine] (0.833333 µM) had a morphology score of -0.0181.
For the compound `CC(=O)N[C@@H](CC(C)C)C(=O)O` [acetyl-l-leucine] (10 µM), the morphology score is 0.134.
Consider `O=C1NC(O)CCN1[C@@H]1O[C@H](CO)[C@@H](O)[C@H]1O` (stereo partly specified) [tetrahydrouridine] (10 µM), for which the morphology score was 0.167.
Compound `O=C(c1c2ccccc2cc2ccccc12)N1CCC(N2CCC[C@@H](C(=O)N3CCOCC3)C2)CC1` (10 µM) came in with a morphology score of 0.0309.
Compound `CCN(c1cc(C#CCN2CCOCC2)cc(C(=O)NCc2c(C)cc(C)[nH]c2=O)c1C)[C@H]1CC[C@H](N(C)CCOC)CC1` (10 µM) yielded a morphology score of 0.163.
The compound `NC(=O)C1=CN([C@@H]2O[C@H](COP(=O)(O)OP(=O)(O)OC[C@H]3O[C@@H](n4cnc5c(N)ncnc54)[C@H](O)[C@@H]3O)[C@@H](O)[C@H]2O)C=CC1` [coenzyme-I] (10 µM) gave a morphology score of 0.00507.
`CN(CC[C@@H](Oc1ccc(-c2ccccc2)cc1)c1ccc(F)cc1)CC(=O)O` (10 µM): the morphology score was 0.036.
With `CCCCCCCCCCCCc1ccc(S(=O)(=O)Nc2nncs2)cc1` (10 µM), the morphology score is 0.158.
For `CC(C)[C@H]1C(=O)N[C@@H](CCCNC(=N)N)C(=O)NCC(=O)N[C@@H](CC(=O)O)C(=O)N[C@H](Cc2ccccc2)C(=O)N1C` [cilengitide] (10 µM), the morphology score is -0.377.
`O=C(O)CNC(=O)c1c(O)c2ccccc2n(Cc2ccccc2)c1=O` (10 µM) registered a morphology score of -0.000636.
Compound `O=C(CCc1ccncc1)NNC(=O)N1Cc2ccccc2Oc2ccc(Cl)cc21` (10 µM) showed a morphology score of -0.103.
As to `O=C1c2cccnc2OC[C@@H]2CCCN12` (10 µM), the morphology score is -0.0333.
Consider `O=C(O)/C=C(/CC(=O)O)C(=O)O` [cis-aconitic-acid] (10 µM), for which the morphology score was -0.118.
